From PubChem BioAssay (EPA / NIEHS) come the findings set out here.

Records with an inconclusive call do not appear. Calls of active or inactive are those of the source. How the source made its calls, unless noted: active means hit-call score of the fitted dose curve at least 0.9, where 1 is the maximum; inconclusive means response in the unintended direction; inactive means score below 0.9.

The target in test [1] is Peroxisome proliferator-activated receptor gamma (Homo sapiens) (UniProt P37231). Briefly: OT_PPARg_PPARgSRC1_1440: Odyssey Thera (OT) 24-hour Protein-Complementation Assay for Peroxisome Proliferator-activated Receptor Gamma/ SRC-1 Co-activator (AID 2283388).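 Further: nuclear to cytoplasmic ratio of reconstituted Venus YFP fluorescence in fixed imaged cells.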 The essentials: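 Readout: nuclear-to-cytoplasmic 488 nm fluorescence ratio, ≥350 cells per image, 8 images per well, after 24 h compound exposure of HEK293T expressing PPARg/SRC-1 split-YFP fusions. Activity fitted in positive direction against DMSO.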

Test [2] is described as follows: ATG_XTT_Cytotoxicity: Cytotoxicity Assessment in the Attagene TRANS-FACTORIAL HepG2 Assay (AID 2283584). The essentials: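 XTT readout of cell number in transfected HepG2 cells, 24 h post-dosing; DMSO serves as negative control and baseline, with activity taken as loss of viability signal.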
Test [3] is described as follows: TOX21_p53_BLA_p2_viability: Viability Assessment in the Tox21 HCT-116 p53 Agonism Beta-lactamase Assay, Phase 2 (AID 2283591).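 Further: compound exposure lasted 16 h at 37 °C; actives lower the ATP signal meaning cytotoxicity.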 The essentials: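 HCT-116 p53-bla cells (4000/well) rested 5 h at 37C, then received compounds in DMSO (217-fold dilution) for 16 h at 37C, 5% CO2. After the CCF4 read, CellTiter-Glo was added; ATP luminescence was read after 30 min at room temperature.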

The target of test [4] is Cellular tumor antigen p53 (Homo sapiens) (UniProt P04637). The experiment in a line: TOX21_p53_BLA_p2_ratio: Tox21 HCT-116 p53 Agonism Beta-lactamase Assay, Ratio, Phase 2 (AID 2283592). A digest of the protocol: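 In this cell-based reporter format, HCT116 cells were dosed with chemicals delivered from DMSO by 217-fold dilution and incubated 16 h at 37C. Emission at 460 and 530 nm after 2 h CCF4-AM loading provided the ratio, fitted upward versus DMSO.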

The nature of test [5]: TOX21_p53_BLA_p4_viability: Viability Assessment in the Tox21 HCT-116 p53 Agonism Beta-lactamase Assay, Phase 4 (AID 2283597).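 Further: hits lower the luminescence signal meaning cytotoxicity.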 A digest of the protocol: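 We seeded HCT116 p53 reporter cells at 4000/well and waited 5 h. We then added compounds in DMSO at a 217-fold dilution and incubated for 16 h. Viability was read as CellTiter-Glo luminescence after 30 min at RT.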
Test [6] addresses Cellular tumor antigen p53 (Homo sapiens) (UniProt P04637). The experiment in a line: TOX21_p53_BLA_p5_ratio: Tox21 HCT-116 p53 Agonism Beta-lactamase Assay, Ratio, Phase 5 (AID 2283599). A digest of the protocol:
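HCT-116 cells carrying a p53-inducible beta-lactamase reporter were seeded at 4000 cells/well and dosed after 5 h with compound in DMSO (217-fold dilution). After 16 h at 37C, CCF4-AM substrate was added for 2 h, and the 460/530 nm emission ratio was scored as gain-of-signal versus DMSO.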

Test [7] can be described thus: TOX21_p53_BLA_p5_viability: Viability Assessment in the Tox21 HCT-116 p53 Agonism Beta-lactamase Assay, Phase 5 (AID 2283600). The essentials: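 Compounds, pinned from DMSO at 217-fold dilution, were left on the cells for 16 h. The viability endpoint was ATP content measured by CellTiter-Glo luminescence, where falling signal reflects cytotoxicity.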
For test [8], the target named is Cellular tumor antigen p53 (Homo sapiens) (UniProt P04637). Briefly: TOX21_p53_BLA_p4_ratio: Tox21 HCT-116 p53 Agonism Beta-lactamase Assay, Ratio, Phase 4 (AID 2283601). The essentials: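 HCT116 cells carrying an inducible beta-lactamase reporter were plated at 4000 cells/well, rested 5 h, then exposed to compounds in DMSO (217-fold dilution) for 16 h at 37C. CCF4-AM substrate was loaded 2 h at room temperature; 460/530 nm emission ratio scored gain-of-signal versus DMSO.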

Test [9] is described as follows: TOX21_p53_BLA_p3_viability: Viability Assessment in the Tox21 HCT-116 p53 Agonism Beta-lactamase Assay, Phase 3 (AID 2283593).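 Further: cells exposed to compound for 16 h before reading.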 A digest of the protocol: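 HCT-116 cells (4000/well) rested 5 h at 37C, then got DMSO compounds by pin tool (217-fold dilution) for 16 h at 37C, 5% CO2. After the bla read, CellTiter-Glo was added and luminescence read at 30 min, room temperature.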

In test [10] the target is Cellular tumor antigen p53 (Homo sapiens) (UniProt P04637). The experiment in a line: TOX21_p53_BLA_p3_ratio: Tox21 HCT-116 p53 Agonism Beta-lactamase Assay, Ratio, Phase 3 (AID 2283596). The essentials:
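HCT116 p53-bla cells (4000/well) given compound in DMSO (217-fold dilution) after 5 h, incubated 16 h at 37C. CCF4-AM substrate 2 h at room temperature; 460/530 nm emission ratio, gain fitted against DMSO.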

Test [11] in a line: CEETOX_H295R_11DCORT: CeeTox H295R High-throughput Steroidogenesis Assay for 11-Deoxycortisol (11DCORT) (AID 2283432; active means hit-call score of the fitted dose curve at least 0.9, where 1 is the maximum; inactive means score below 0.9). The conditions noted are these: actives raise or lower the signal. The essentials: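 Human adrenal H295R cells were prestimulated with 10 uM forskolin for 48 h, then exposed to test chemical (0.1% DMSO final) for 48 h. Medium 11-deoxycortisol was quantified by MTBE extraction and HPLC-MS/MS; bidirectional fitting relative to DMSO.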

Test [12] is described as follows: CEETOX_H295R_OHPREG: CeeTox H295R High-throughput Steroidogenesis Assay for OH-Pregnenolone (OHPREG) (AID 2283434; active means hit-call score of the fitted dose curve at least 0.9, where 1 is the maximum; inactive means score below 0.9). The conditions noted are these: actives raise or lower the signal. The essentials: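 Human adrenal H295R cells were prestimulated 48 h with 10 uM forskolin, then exposed 48 h to chemical in 0.1% DMSO. Medium 17alpha-hydroxypregnenolone was quantified by HPLC-MS/MS after MTBE extraction; bidirectional fitting versus DMSO baseline.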

Test [13] can be described thus: CEETOX_H295R_CORTIC: CeeTox H295R High-throughput Steroidogenesis Assay for Corticosterone (CORTIC) (AID 2283437; active means hit-call score of the fitted dose curve at least 0.9, where 1 is the maximum; inactive means score below 0.9;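 further: corticosterone secreted into medium quantified by mass spectrometry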). As to conditions: actives raise or lower the signal. The essentials: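 H295R cells were prestimulated 48 h with 10 uM forskolin, then exposed 48 h to test chemical in 0.1% DMSO. Medium corticosterone was MTBE-extracted and quantified by HPLC-MS/MS; bidirectional fit versus DMSO baseline.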

The nature of test [14]: CEETOX_H295R_CORTISOL: CeeTox H295R High-throughput Steroidogenesis Assay for Cortisol (AID 2283438; active means hit-call score of the fitted dose curve at least 0.9, where 1 is the maximum; inactive means score below 0.9;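 further: cortisol secreted into medium quantified by LC-MS/MS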). The conditions noted are these: actives raise or lower the signal. A digest of the protocol: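 Forskolin 10 uM 48 h prestim → test cmpd in DMSO (0.1% final) 48 h → medium MTBE-extracted → LC-MS/MS cortisol vs 7-pt std curve. Gain/loss of signal fitted vs DMSO. MTT viability in same wells.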

The nature of test [15]: CEETOX_H295R_DOC: CeeTox H295R High-throughput Steroidogenesis Assay for DOC (AID 2283439; active means hit-call score of the fitted dose curve at least 0.9, where 1 is the maximum; inactive means score below 0.9). The conditions noted are these: actives raise or lower the signal. The essentials:
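Readout: 11-deoxycorticosterone in culture medium by reverse-phase C18 HPLC with ESI+ tandem MS after MTBE extraction. Cells: H295R, forskolin-primed (10 uM, 48 h), chemical-treated 48 h; DMSO 0.1% final. Activity fitted bidirectionally versus DMSO.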

A short description of test [16]: CEETOX_H295R_ESTRADIOL: CeeTox H295R High-throughput Steroidogenesis Assay for Estradiol (AID 2283440; active means hit-call score of the fitted dose curve at least 0.9, where 1 is the maximum; inactive means score below 0.9;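 further: estradiol secreted into medium quantified by LC-MS/MS after dansyl derivatisation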). As to conditions: actives raise or lower the signal. The essentials:
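H295R, 48 h forskolin (10 uM) prestim → 48 h compound, 0.1% DMSO final. Estradiol in medium: MTBE extraction, dansyl chloride derivatization, LC-MS/MS. Fit bidirectional vs DMSO baseline; MTT viability in same wells.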

Test [17] in a line: CEETOX_H295R_ESTRONE: CeeTox H295R High-throughput Steroidogenesis Assay for Estrone (AID 2283441; active means hit-call score of the fitted dose curve at least 0.9, where 1 is the maximum; inactive means score below 0.9;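 further: estrone secreted into medium measured by LC-MS/MS after dansyl derivatization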). The conditions noted are these: actives raise or lower the signal. A digest of the protocol: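 H295R cells prestimulated 48 h with 10 uM forskolin, then exposed 48 h to chemicals in 0.1% DMSO final; estrone in medium extracted with MTBE, dansyl-derivatized, quantified by HPLC-MS/MS; bidirectional fitting versus DMSO, viability by MTT.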

A short description of test [18]: CCTE_Simmons_CellTiterGLO_HEK293T: Viability Assessment in CCTE's Assays for Thyroperoxidase (TPO) Inhibition, Simmons Lab (AID 2283665).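 On AC50: cells exposed to compound for 24 h before readout; actives reduce ATP signal below DMSO vehicle meaning cytotoxicity.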 The essentials: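 HEK293T, 10 000 cells/well, DMEM + 1% FBS; 8-pt titration 5 nM–87.5 uM [final], 0.5% DMSO; 24 hr, 37C, 5% CO2; CellTiter-Glo luminescence; n=3 biological replicates.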
(ATP-based viability assays read luminescence as a measure of living cells.)

Test [19] is described as follows: CEETOX_H295R_ANDR: CeeTox H295R High-throughput Steroidogenesis Assay for Androstenedione (ANDR) (AID 2283436; active means hit-call score of the fitted dose curve at least 0.9, where 1 is the maximum; inactive means score below 0.9). As to conditions: actives raise or lower the signal. A digest of the protocol:
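H295R human adrenal cells (passages ≤10) were exposed to test chemicals for 48 h; androstenedione in medium was MTBE-extracted and quantified by HPLC-MS/MS against a 7-point standard curve. Bidirectional fitting used DMSO as baseline.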

The nature of test [20]: CEETOX_H295R_TESTO: CeeTox H295R High-throughput Steroidogenesis Assay for Testosterone (TESTO) (AID 2283457; active means hit-call score of the fitted dose curve at least 0.9, where 1 is the maximum; inactive means score below 0.9). The conditions noted are these: actives raise or lower the signal. A digest of the protocol: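 Readout: testosterone quantified by HPLC-MS/MS (C18, ESI positive) after MTBE liquid-liquid extraction of culture medium. Cells were H295R, 48 h chemical exposure per OECD 456 with modifications. Gain or loss of signal fitted relative to DMSO.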

Sequence of Cellular tumor antigen p53 (Homo sapiens) (P04637 whole entry, looked up): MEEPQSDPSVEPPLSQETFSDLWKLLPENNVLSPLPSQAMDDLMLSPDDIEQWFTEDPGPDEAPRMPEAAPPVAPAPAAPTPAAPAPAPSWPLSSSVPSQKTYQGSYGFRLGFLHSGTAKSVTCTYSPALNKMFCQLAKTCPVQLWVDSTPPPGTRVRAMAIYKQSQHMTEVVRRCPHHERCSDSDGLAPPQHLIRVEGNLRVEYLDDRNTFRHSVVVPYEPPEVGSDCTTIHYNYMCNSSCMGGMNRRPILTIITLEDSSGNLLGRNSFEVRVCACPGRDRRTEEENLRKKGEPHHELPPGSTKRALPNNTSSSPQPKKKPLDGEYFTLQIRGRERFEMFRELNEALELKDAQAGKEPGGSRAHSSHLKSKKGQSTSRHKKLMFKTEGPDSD
Sequence of Peroxisome proliferator-activated receptor gamma (Homo sapiens) (P37231 whole entry, looked up, the tested form may be a part): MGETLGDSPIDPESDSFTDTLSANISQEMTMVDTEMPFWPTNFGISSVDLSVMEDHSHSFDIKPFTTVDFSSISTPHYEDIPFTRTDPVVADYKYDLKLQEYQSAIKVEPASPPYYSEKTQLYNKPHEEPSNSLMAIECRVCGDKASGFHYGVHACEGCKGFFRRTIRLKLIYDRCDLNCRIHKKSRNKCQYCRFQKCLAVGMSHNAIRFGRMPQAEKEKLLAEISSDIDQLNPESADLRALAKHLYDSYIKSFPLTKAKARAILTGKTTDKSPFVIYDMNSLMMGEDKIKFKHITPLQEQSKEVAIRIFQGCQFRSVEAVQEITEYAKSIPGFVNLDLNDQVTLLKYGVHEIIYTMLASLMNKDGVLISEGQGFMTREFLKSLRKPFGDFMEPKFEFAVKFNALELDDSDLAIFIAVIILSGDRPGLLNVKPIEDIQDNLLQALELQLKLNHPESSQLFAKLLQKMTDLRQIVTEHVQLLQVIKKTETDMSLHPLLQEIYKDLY

Regarding `OC1CCCC1`, in [1], the compound was classed as inactive.
Turning to `NC(=O)N=NC(N)=O`, the outcome in [1], in test [2], in test [3], in test [4], in test [5] and in [6] was inactive. Also, the compound was called inactive in [7] and in [8].
In the case of `NC(=O)c1ccccc1O`, the compound was called inactive in test [1], in test [2], in test [3], in test [4], in [9] and in [10]. Also, the outcome in test [6], in [7] and in test [8] was inactive.
Consider `CCCCC(CC)CCC(CC(C)C)OS(=O)(=O)O` (stereo not given), for which the outcome in test [1], in [2], in test [3], in test [4], in test [9] and in [10] was inactive. Also, the compound was classed as inactive in test [5], in test [6], in [7] and in test [8].
For `CC(C)(C)c1ccc(-c2ccc(C(C)(C)C)cc2)cc1`, the compound was called inactive in test [1].
Consider `CCCCCCCCCCCCCOP(=O)(O)O`, for which the outcome in test [1], in [11], in test [12], in test [13], in test [14] and in [15] was inactive. The outcome in [16], in [17], in [2], in test [3], in test [4] and in test [5] was inactive. The outcome in test [8] was inactive. Moreover, the results for the AC50 in [9], in test [10] and in [18] were 72.2 µM (active), 86.8 µM (active) and 79.1 µM (active), respectively.
Consider `CCCCC/C=C\CCC=O`, for which the compound was called inactive in [1], in [11], in [12], in test [19], in test [13] and in test [14]. Besides, the call in test [15], in test [20], in [2], in test [9], in [10] and in [5] was inactive. The outcome in test [6] and in test [8] was inactive.
As for `Cn1c([N+](=O)[O-])cnc1COC(N)=O`, the call in test [1], in test [2], in test [3], in test [4], in [9] and in [10] was inactive. For the same compound, the result in [5], in [6], in [7] and in test [8] was inactive.
For `CCCc1ccc(OC)cc1`, the compound was classed as inactive in test [1] and in [2].
As to `CC1=CC[C@H]2C[C@@H]1C2(C)C`, the compound was called inactive in test [1], in [3] and in [5].
Turning to `O=C(C(Cl)Cl)N1CCOC12CCCCC2`, the compound was classed as inactive in [1], in test [2], in [3] and in test [5].
`CC(C)(C)c1ccc(N)cc1`: the call in [1], in test [2] and in test [18] was inactive.
On to `CC(=O)[C@H]1[C@H](C#N)C[C@H]2[C@@H]3CC=C4C[C@@H](O)CC[C@]4(C)[C@H]3CC[C@@]21C`, for which the compound was classed as inactive in test [1], in test [2], in test [3], in test [5], in test [6] and in test [7]. Besides, the outcome in test [8] was inactive.
Take `CCCCCCCCO[C@@H]1O[C@H](CO)[C@@H](O)[C@H](O)[C@H]1O`: the call in test [1], in [2], in test [4], in [9], in test [10] and in test [6] was inactive. Moreover, the result in test [8] was inactive.
On to `C=COCCCC`, for which the call in test [11], in test [12], in test [19], in [13], in test [14] and in [15] was inactive. The result in test [16], in [17], in test [20] and in [2] was inactive.

The AC50 is the midpoint of the concentration-response curve, whichever way the signal moves.
